Compounds without any hit were thinned out: in the full panel of roughly 83,000, 20% have a hit.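 Values shown are percent growth following 48 h exposure of cells in 96-well plates to a single concentration of compound; below 10 was considered active.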 Calls of active or inactive are those of the source.
Columns and labels:
Test in all cases: NCI-60 one-dose screen, 48 h (100 = growth as untreated, 0 = no growth, -100 = all killed)
Settings in all cases: 10 µM
[1] = test system: T-47D breast
[2] = test system: SW-620 colon
[3] = test system: MCF7 breast
[4] = test system: HCT-116 colon
[5] = test system: HCC-2998 colon
[6] = test system: KM12 colon
[7] = test system: MDA-MB-435 melanoma
[8] = test system: BT-549 breast

Measured: growth

COc1cc2c(cc1OC)C(C(CCCCCC(CCC(C)C)C1NCCc3cc(OC)c(OC)cc31)CCC(C)C)NCC2 (stereo unspecified)
active: [1] -85.2% | [2] -83.8% | [3] -92.7% | [4] -100% | [5] -94.2% | [6] -97%

COc1ccc(-c2cc(-c3ccc(Cl)cc3)nc(SCCCC(=O)NO)n2)cc1
active: [1] 8.24% | [3] 0.343% | [4] 8.41% | [5] -10%
inactive: [7] 18.1% | [2] 14.2% | [6] 18%

Cc1ccc(C(C)C)c(O)c1NC(=O)OC(C)C
inactive: [8] 96.1% | [7] 106% | [2] 103% | [3] 92.7% | [4] 91.9% | [5] 89.5% | [6] 100%

COc1cc(C2CC(c3ccc4c(c3)OCO4)=NN2c2ccccc2)cc(OC)c1OC (stereo unspecified)
inactive: [8] 71.9% | [7] 30.7% | [2] 89.4% | [3] 87.4% | [4] 93.5% | [5] 83.2% | [6] 60.9%

IC(I)I
inactive: [8] 103% | [2] 102% | [3] 100% | [4] 106% | [5] 98% | [6] 104%

O=[N+]([O-])c1cc(Cl)cc(Cl)c1O
inactive: [1] 93% | [7] 98.5% | [3] 104% | [4] 93.5% | [5] 105% | [6] 98.9%

COc1ccc(/C=c2\sc3n(c2=O)C(c2cc(OC)c(OC)c(OC)c2)C=C(c2ccc(OC)c(OC)c2)N=3)cc1OC (stereo unspecified)
inactive: [7] 86.1% | [2] 109% | [3] 86.2% | [4] 89.4% | [5] 106% | [6] 95.8%

COc1ccc2nc3cc(Cl)ccc3c(NCCCNCCO)c2c1
active: [8] 5.74% | [7] -69.1% | [2] -2.84% | [3] -18.6% | [4] -50.4% | [5] -43.6% | [6] 3.19%

c1ccc(CCCCc2ccc3ccccc3n2)cc1
inactive: [8] 102% | [7] 108% | [2] 102% | [3] 108% | [4] 96% | [5] 92.9% | [6] 106%

CC(=O)C1N=NCC1c1ccccc1 (stereo unspecified)
inactive: [1] 104% | [7] 108% | [3] 95.7% | [4] 100% | [5] 102% | [6] 102%

CCN(CC)CCOc1cccc2c1C(=O)c1cccc(OCCN(CC)CC)c1C2=O
inactive: [1] 92.2% | [7] 32.5% | [2] 20.8% | [5] 54.7% | [6] 33.9%
active: [3] 9.16% | [4] 7.44%

CCc1c2c(nc3ccc(OC(=O)N4CCC(N5CCCCC5)CC4)cc13)-c1cc3c(c(=O)n1C2)COC(=O)[C@]3(O)CC
active: [3] 3.64%
inactive: [1] 25.1% | [7] 34.2% | [2] 41.4% | [5] 28.2% | [6] 53.1%

O=C(Nc1cc(Cl)cc2c1-c1ccc(Cl)cc1C2O)C(Cl)Cl (stereo unspecified)
inactive: [1] 54.1% | [7] 79.2% | [2] 79.5% | [3] 64.5% | [4] 51.1% | [5] 95.2% | [6] 76.4%

Cc1ccc(C(SCC(N)C(=O)O)(c2ccc(C)cc2)c2ccc(C)cc2)cc1 (stereo unspecified)
inactive: [1] 27.2% | [2] 20.5%
active: [7] -59.8% | [3] 9.12% | [4] -25.5% | [5] 1.38% | [6] 0.314%

CC(C1=C(CN(C(=O)Cc2cn(-c3ccccc3)nc2-c2ccc(Cl)cc2)C(C)C)Cc2ccccc21)c1ccccn1 (stereo unspecified)
inactive: [1] 40.6% | [7] 70.1% | [2] 75.8% | [3] 41.2% | [4] 31.9% | [5] 68% | [6] 54.8%

CCCC1(CN2c3ccccc3Sc3ccc(Cl)cc32)CCN(CC)C1 (stereo unspecified)
active: [7] -94.7% | [2] -94.7% | [3] -93.7% | [4] -100% | [5] -49.5% | [6] -44.5%

Nc1ncnc2c1ncn2C1(CO)OCC(O)C(O)C1O (stereo unspecified)
inactive: [1] 96.2% | [7] 107% | [2] 110% | [3] 101% | [5] 101% | [6] 98.6%

Cc1c2cnccc2c(C)c2c1c1cc(O)ccc1n2C(C)C
inactive: [5] 20.8%
active: [1] 3.1% | [7] 8.19% | [2] 2.58% | [3] -3.2% | [6] 3.74%

CCN(CC)CCNc1ccc(C)c2sc3cc(Cl)ccc3c(=O)c12
active: [7] -44.8% | [2] 2.58%
inactive: [1] 33.1% | [3] 19.8% | [4] 11.4% | [5] 23.3% | [6] 32.2%

CC(CN(C)C)Oc1ccc(OC(C)CN(C)C)c2c1C(=O)c1ccccc1C2=O (stereo unspecified)
inactive: [1] 77.7% | [7] 46.1% | [2] 27.9% | [3] 16.1% | [4] 14.2% | [5] 57.4% | [6] 51.1%

O=C(CCl)Oc1ccc(OC(=O)CCl)cc1
inactive: [8] 46.9% | [7] 85.3% | [2] 89.8% | [3] 77.9% | [4] 94.5% | [5] 109% | [6] 83.7%

O[C@@H]1CO[C@H]2[C@@H]1OC[C@@H]2O
inactive: [1] 121% | [3] 99.6% | [4] 104% | [5] 101% | [6] 105%

Clc1ccc(Cc2ccncc2)cc1
inactive: [8] 99.9% | [7] 112% | [2] 105% | [3] 97.5% | [4] 101% | [5] 95.6% | [6] 102%

CN(C)c1ncnc2c1nnn2C1OC(CO)C(O)C1O (stereo unspecified)
active: [7] 8.72% | [3] 6.74% | [5] 8.01%
inactive: [1] 10.5% | [2] 19.1% | [4] 17.2% | [6] 13.7%

COc1cc2c3c(n(C4CCN(C)CC4)c(=O)c2cc1OC)-c1cc2c(cc1C3=O)OCO2
inactive: [1] 31% | [7] 84.5% | [2] 56.2% | [3] 24.8% | [4] 40.8% | [5] 66.3% | [6] 75.9%

Nc1ccn(Cc2nnc(CCC(=O)c3nc4ccccc4[nH]3)o2)c(=O)n1
inactive: [1] 71.6% | [7] 91.9% | [2] 83.5% | [3] 35.7% | [4] 63.8% | [5] 79.8% | [6] 84.4%

Nc1nc(-c2ccc(Cl)cc2)cc(-c2cc3ccccc3oc2=O)n1
inactive: [7] 104% | [2] 97.2% | [3] 79.8% | [4] 87.7% | [5] 126% | [6] 103%

COc1ccc(-c2nn(-c3cccc(Cl)c3)cc2-c2c(C#N)c(N)n(N)c(=O)c2C#N)cc1
inactive: [1] 48.7% | [2] 83% | [3] 47.5% | [4] 45.7% | [5] 93.4%

CCn1cc(C(=O)O)c(=O)c2cc(F)c(N3CCNCC3)cc21
inactive: [1] 124% | [7] 107% | [2] 103% | [3] 107% | [4] 115% | [5] 110% | [6] 103%

CN(C)CCCOc1cccc(NC2=C(Cl)C(=O)C(Nc3cccc(OCCCN(C)C)c3)=C(Cl)C2=O)c1
inactive: [5] 14% | [6] 13.9%
active: [1] -44% | [7] -65.5% | [3] -38.3% | [4] -88.7%

CCOS(=O)(=O)c1c(C(C)C)cc(C(C)C)cc1C(C)C
inactive: [1] 115% | [7] 99.1% | [3] 91.4% | [4] 104% | [5] 99.1% | [6] 104%

CCN(CC)CCOc1ccc2c(c1O)C(=O)c1ccccc1C2=O
inactive: [1] 97.2% | [7] 94.5% | [2] 67.9% | [3] 82.1% | [5] 96.7% | [6] 98%

CCN(CC)CCCC(Nc1c2ccc(Cl)cc2nc2ccc(OC)cc12)c1ccc(F)cc1 (stereo unspecified)
inactive: [6] 14.7%
active: [7] -86.9% | [2] -53.9% | [3] -62.9% | [4] -41% | [5] -85%

O=C(CCCCC(=O)Oc1c(Cl)cc(Cl)cc1[N+](=O)[O-])Oc1c(Cl)cc(Cl)cc1[N+](=O)[O-]
inactive: [1] 102% | [7] 103% | [3] 86.3% | [4] 101% | [5] 103% | [6] 99.7%

O=C(N/N=C/c1cc([N+](=O)[O-])ccc1O)c1cccc2ccccc12
inactive: [1] 28.3% | [7] 57.1% | [2] 47.7% | [3] 16.5% | [5] 52.4% | [6] 56.1%

Cc1cc(SCc2ccccc2)nc(N)n1
inactive: [8] 89.3% | [7] 99.2% | [2] 105% | [3] 93.8% | [4] 102% | [5] 108%

S=C1N(c2ccccc2)CN(C2CCCCC2)CN1c1ccccc1
inactive: [1] 94.3% | [2] 104% | [3] 88.7% | [4] 102% | [5] 102% | [6] 110%

CN(C)CCOc1cccc(NC2=C(Cl)C(=O)C(Nc3cccc(OCCN(C)C)c3)=C(Cl)C2=O)c1
inactive: [5] 11.6% | [6] 34.4%
active: [1] -42.1% | [7] -68.6% | [3] -40.8% | [4] -89.4%

O=C(Nc1cccc2c1CCCC2)c1cc2ccccc2cc1O
inactive: [1] 32.4% | [7] 41.8% | [2] 51.4% | [3] 62.6% | [5] 59.1% | [6] 49.9%
active: [4] 6.56%

Cc1ccc(NC(=O)N2CCCCC2)cc1[N+](=O)[O-]
inactive: [1] 121% | [2] 73.3% | [3] 92.9% | [4] 94.7% | [5] 103% | [6] 111%
